Measurements from the supplement of paper PMC8726507.

Each compound was assayed on Plasmodium falciparum NF54-HGL (transmission to Anopheles stephensi) (assay: percentage of barcode signal found in uninfected mosquitoes (transmission-blocking activity); higher = stronger blocking of transmission to mosquito, active = 80 or more). Settings: 10 µM; gametocyte preincubation time 24 h; readout time post-feed 8 days.
Method: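 The mixture was fed to Anopheles stephensi in 96-well plates as blood meals tagged with DNA-barcoded Asaia bacteria. Eight days later, mosquitoes were classed infected or uninfected by luminescence (mean + 5 SD of unfed controls). Barcodes were quantified by Luminex MagPlex-TAG in the pooled uninfected and infected Asaia cultures, background-corrected, and the score is % of barcode signal in uninfected mosquitoes = 100*Iu/(Iu+Ii).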
CC(C)(C)c1cc(C(=O)Nc2cccnc2)cc(C(=O)Nc2cccnc2)c1 was tested, and the “percentage of barcode signal found in uninfected mosquitoes” value (from here on “percentage of barcode signal found”) was 41.8% (inactive). For Nc1nc(N)c2c3c(sc2n1)CN(Cc1ccccc1)CC3, the “percentage of barcode signal found” value was 11.7% (inactive). In the case of O=C1Nc2ccc(Br)cc2C12NCCc1c2[nH]c2ccccc12 (configuration not stated), the “percentage of barcode signal found” value is reported as 27.2% (inactive). For CC(Oc1cccc(Cl)c1)C(=O)Nc1ccc2oc(-c3ccncc3)nc2c1 (configuration not stated), the “percentage of barcode signal found” value was 47.8% (inactive). COc1ccc(-c2cnc3ccc(N4CCCC4)nn23)cc1OC was tested, and the “percentage of barcode signal found” value was 75.3% (inactive). With O=C(c1cc2ccccc2o1)N1CCN(Cc2ccc3c(c2)OCO3)CC1 the “percentage of barcode signal found” value was 0.553% (inactive). For CNC(=O)C1Cc2ccccc2N1C(=O)Cc1ccc(F)cc1 (configuration not stated), the “percentage of barcode signal found” value was 27.5% (inactive). N=C(N)Nc1ccc(-c2ccc(-c3ccc(N=C(N)N)c(Cl)c3)o2)cc1Cl was tested, and the “percentage of barcode signal found” value was 101% (active). COc1ccc(OC(C)C(=O)Nc2ccc(Cl)cc2C)cc1 (configuration not stated) was tested, and the “percentage of barcode signal found” value was -0.09% (inactive). O=C(COc1cccc(F)c1)Nc1nc(-c2ccccn2)cs1 was tested, and the “percentage of barcode signal found” value was 38.7% (inactive). With CC1CC1C(=O)NC1CCN(CC2(c3ccccc3)CCCCC2)CC1 (configuration not stated) the “percentage of barcode signal found” value was 97.6% (active). With O=S(=O)(c1ccc(Cl)cc1)N1CCN(C(=S)NCc2ccco2)CC1 the “percentage of barcode signal found” value was 29.2% (inactive). In the case of Cc1nnc(NC(=O)c2cn(-c3ccccc3)nc2-c2ccccc2C)o1, the “percentage of barcode signal found” value is reported as 81% (active). For CN(C)c1cc(NC(=O)Nc2ccccc2)c2ccccc2n1, the “percentage of barcode signal found” value was 88.3% (active). Clc1cccc(C(c2ccc(CN3CCNCC3)cc2)n2ccnc2)c1 (configuration not stated) was tested, and the “percentage of barcode signal found” value was 89.4% (active). With CN(C)CCNC(=O)N1CCCN(c2ncnc3cc(-c4ccccc4)sc23)CC1 the “percentage of barcode signal found” value was 34.3% (inactive). In the case of CC(C)(C)OC(=O)N1CCC(Cn2nc(-c3cnc4ccccc4c3)c3c(N)ncnc32)CC1, the “percentage of barcode signal found” value is reported as 24.4% (inactive). For Nc1ncnc2[nH]nc(Cc3cccc4ccccc34)c12, the “percentage of barcode signal found” value was 67.8% (inactive).

Same assay, conditions: 20 µM; gametocyte preincubation time 24 h; readout time post-feed 8 days
NCCN(C(=O)c1ccc(Cl)cc1Cl)c1ccc(OCc2ccc(Cl)cc2)cc1 was tested, and the “percentage of barcode signal found” value was 65.8% (inactive). In the case of NC(=O)c1cc(Br)ccc1OCCOc1ccccc1, the “percentage of barcode signal found” value is reported as 0.0693% (inactive). With Cn1c(=O)c2c(S(C)(=O)=O)snc2n(C)c1=O the “percentage of barcode signal found” value was 21.4% (inactive). For C[C@H](c1ccc2c(c1)CCCC2)N(C)c1ncc2c(N)nc(N)nc2n1, the “percentage of barcode signal found” value was 0.379% (inactive). With CC(C)NCC(=O)Nc1cccc(C(=O)Nc2cccc(C(F)(F)F)c2)c1 the “percentage of barcode signal found” value was 54% (inactive). With CC(C)(C)c1cc(C(=O)N2CCN(c3nccnc3C#N)CC2)n(Cc2ccccc2)n1 the “percentage of barcode signal found” value was 33.5% (inactive). With NCCC(O)C(=O)N[C@@H]1C[C@H](N)[C@@H](OC2O[C@H](CN)[C@@H](O)[C@H](O)[C@H]2O)[C@H](O)C1OC1O[C@H](CO)[C@@H](O)[C@H](N)[C@H]1O (some centres not stated) the “percentage of barcode signal found” value was 37.6% (inactive). For C[C@@H]1[C@H](O)[C@@H](C)/C=C/C=C/C=C/C=C/C=C/C=C/C=C/[C@H](O[C@@H]2O[C@H](C)[C@@H](O)[C@H](N)[C@@H]2O)C[C@@H]2O[C@](O)(C[C@@H](O)C[C@@H](O)[C@H](O)CC[C@@H](O)C[C@@H](O)CC(=O)O[C@H]1C)C[C@H](O)[C@H]2C(=O)O, the “percentage of barcode signal found” value was -1.39% (inactive). COc1ccc2nc(C)cc(OCC(=O)Nc3ccccc3OC)c2c1 was tested, and the “percentage of barcode signal found” value was 5.42% (inactive). For CCNC(=O)C(C)Nc1nc(-c2cccnc2)nc2sc(C)c(C)c12 (configuration not stated), the “percentage of barcode signal found” value was 11.5% (inactive). For Cc1cc(NCC(C)C)c2n[nH]c(-c3ccccc3)c2n1, the “percentage of barcode signal found” value was 43% (inactive). For CC(=O)NCC1CN(c2ccc(-c3ccc(CNCc4cn[nH]n4)cc3)c(F)c2)C(=O)O1 (configuration not stated), the “percentage of barcode signal found” value was 9.84% (inactive). With COc1ccc(CCN2CCC(NCc3cccc(N(C)C)c3)CC2)cc1 the “percentage of barcode signal found” value was 94.9% (active). FC(F)(F)c1ccc(N(c2cccnc2)C2CCN(c3ccc(C(F)(F)F)cn3)CC2)cc1 was tested, and the “percentage of barcode signal found” value was 27.4% (inactive). In the case of O=C(C1CCN(c2cc(-n3cccc3)ncn2)CC1)N1CCc2ccccc2C1, the “percentage of barcode signal found” value is reported as 26.4% (inactive). With O=C1[C@@H](Oc2ccccc2)[C@@H](c2ccc(Cl)cc2)N1CCn1cnc2c(NCc3ccccc3)ncnc21 the “percentage of barcode signal found” value was 1.2% (inactive). With O=C(Nc1cnc2ccccc2c1)c1cccc(-n2cnnn2)c1 the “percentage of barcode signal found” value was 21.3% (inactive). With O=C(Nc1cccc(-c2ccc(NCCCN3CCCC3)nc2)c1)c1ccccc1 the “percentage of barcode signal found” value was 29.8% (inactive). In the case of Cc1cc(O)nc(-n2nc(C)cc2C)n1, the “percentage of barcode signal found” value is reported as 70.1% (inactive).
